In the supplement of paper PMC12067093, “Discovery and optimisation of a covalent ligand for TRIM25 and its application to targeted protein ubiquitination” (Chemical Science, 2025):
About 21,000 targets were measured; listed, in parts, are those with the largest changes and a random draw of the rest.

Compound: CC1Cc2ccccc2N1C(=O)C1CCCN(C1)C(=O)CCl (mixture of isomers) [TRIM25 ligand 11 (diastereomer mixture)]
Assay: probe-labelled cysteine peptide fold change vs DMSO (competition) (log2 fold change); higher = less target engagement (more negative = stronger competition)
Conditions: 10 µM; THP-1; incubation time: 4 h
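Note: competitive chemoproteomic profiling in live THP-1 cells with an iodoacetamide desthiobiotin (IA-DTB) probe, comparing probe-labelled peptide intensities in compound-treated cells against DMSO-treated controls.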

Sequence of UniProt Q9BXW6 (Q9BXW6 whole entry, looked up): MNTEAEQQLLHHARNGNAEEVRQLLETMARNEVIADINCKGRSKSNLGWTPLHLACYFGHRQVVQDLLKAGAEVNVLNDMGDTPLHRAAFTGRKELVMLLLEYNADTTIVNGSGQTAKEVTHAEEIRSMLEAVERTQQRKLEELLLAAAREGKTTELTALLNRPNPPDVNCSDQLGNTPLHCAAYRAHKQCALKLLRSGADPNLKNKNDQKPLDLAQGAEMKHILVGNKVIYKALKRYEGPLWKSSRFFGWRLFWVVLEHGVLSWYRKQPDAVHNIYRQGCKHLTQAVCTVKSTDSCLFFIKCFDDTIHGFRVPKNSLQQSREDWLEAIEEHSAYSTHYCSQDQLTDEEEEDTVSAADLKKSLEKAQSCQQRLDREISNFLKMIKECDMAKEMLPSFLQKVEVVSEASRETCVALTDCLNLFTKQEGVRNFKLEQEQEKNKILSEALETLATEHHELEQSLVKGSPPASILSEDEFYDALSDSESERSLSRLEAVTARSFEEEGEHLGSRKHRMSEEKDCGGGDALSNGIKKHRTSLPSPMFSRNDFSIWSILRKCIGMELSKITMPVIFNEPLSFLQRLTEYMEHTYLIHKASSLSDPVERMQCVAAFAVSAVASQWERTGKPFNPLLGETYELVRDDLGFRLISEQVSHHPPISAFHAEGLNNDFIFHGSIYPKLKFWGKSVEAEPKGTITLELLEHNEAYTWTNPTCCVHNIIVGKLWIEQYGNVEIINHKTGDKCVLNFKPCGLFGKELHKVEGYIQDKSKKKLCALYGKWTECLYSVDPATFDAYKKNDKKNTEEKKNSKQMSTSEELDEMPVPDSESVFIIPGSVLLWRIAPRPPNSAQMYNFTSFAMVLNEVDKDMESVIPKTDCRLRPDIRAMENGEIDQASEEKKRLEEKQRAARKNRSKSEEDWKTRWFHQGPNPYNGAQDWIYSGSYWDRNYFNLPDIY
Sequence of UniProt Q96E22 (Q96E22 whole entry, looked up): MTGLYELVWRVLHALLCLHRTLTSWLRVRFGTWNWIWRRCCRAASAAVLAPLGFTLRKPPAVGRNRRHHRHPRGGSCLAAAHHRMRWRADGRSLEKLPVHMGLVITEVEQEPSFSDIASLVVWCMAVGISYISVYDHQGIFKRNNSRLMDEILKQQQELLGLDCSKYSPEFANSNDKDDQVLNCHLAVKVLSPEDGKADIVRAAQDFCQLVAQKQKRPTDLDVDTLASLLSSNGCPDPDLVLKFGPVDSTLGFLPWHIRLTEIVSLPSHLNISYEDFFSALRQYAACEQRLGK
Sequence of UniProt Q9BSC4 (Q9BSC4 whole entry, looked up): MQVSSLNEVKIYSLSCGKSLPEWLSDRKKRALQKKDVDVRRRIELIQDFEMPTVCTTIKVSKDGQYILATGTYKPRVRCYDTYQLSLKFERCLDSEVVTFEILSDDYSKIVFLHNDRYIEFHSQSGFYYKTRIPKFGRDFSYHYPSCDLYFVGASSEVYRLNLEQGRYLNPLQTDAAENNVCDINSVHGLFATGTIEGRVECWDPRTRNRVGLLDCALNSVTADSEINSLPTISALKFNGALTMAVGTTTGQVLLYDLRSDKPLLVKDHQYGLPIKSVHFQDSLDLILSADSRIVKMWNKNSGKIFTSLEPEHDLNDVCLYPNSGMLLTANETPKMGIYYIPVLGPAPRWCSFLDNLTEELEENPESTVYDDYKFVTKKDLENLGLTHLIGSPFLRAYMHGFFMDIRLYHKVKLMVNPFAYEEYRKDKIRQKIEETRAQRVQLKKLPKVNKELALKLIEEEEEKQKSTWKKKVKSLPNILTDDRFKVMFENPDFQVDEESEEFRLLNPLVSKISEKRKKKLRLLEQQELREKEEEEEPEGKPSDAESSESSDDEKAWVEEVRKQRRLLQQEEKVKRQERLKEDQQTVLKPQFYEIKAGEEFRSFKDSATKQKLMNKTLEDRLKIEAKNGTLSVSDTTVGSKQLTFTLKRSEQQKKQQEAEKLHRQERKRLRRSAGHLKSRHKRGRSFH
Sequence of UniProt Q9H4L5 (Q9H4L5 whole entry, looked up): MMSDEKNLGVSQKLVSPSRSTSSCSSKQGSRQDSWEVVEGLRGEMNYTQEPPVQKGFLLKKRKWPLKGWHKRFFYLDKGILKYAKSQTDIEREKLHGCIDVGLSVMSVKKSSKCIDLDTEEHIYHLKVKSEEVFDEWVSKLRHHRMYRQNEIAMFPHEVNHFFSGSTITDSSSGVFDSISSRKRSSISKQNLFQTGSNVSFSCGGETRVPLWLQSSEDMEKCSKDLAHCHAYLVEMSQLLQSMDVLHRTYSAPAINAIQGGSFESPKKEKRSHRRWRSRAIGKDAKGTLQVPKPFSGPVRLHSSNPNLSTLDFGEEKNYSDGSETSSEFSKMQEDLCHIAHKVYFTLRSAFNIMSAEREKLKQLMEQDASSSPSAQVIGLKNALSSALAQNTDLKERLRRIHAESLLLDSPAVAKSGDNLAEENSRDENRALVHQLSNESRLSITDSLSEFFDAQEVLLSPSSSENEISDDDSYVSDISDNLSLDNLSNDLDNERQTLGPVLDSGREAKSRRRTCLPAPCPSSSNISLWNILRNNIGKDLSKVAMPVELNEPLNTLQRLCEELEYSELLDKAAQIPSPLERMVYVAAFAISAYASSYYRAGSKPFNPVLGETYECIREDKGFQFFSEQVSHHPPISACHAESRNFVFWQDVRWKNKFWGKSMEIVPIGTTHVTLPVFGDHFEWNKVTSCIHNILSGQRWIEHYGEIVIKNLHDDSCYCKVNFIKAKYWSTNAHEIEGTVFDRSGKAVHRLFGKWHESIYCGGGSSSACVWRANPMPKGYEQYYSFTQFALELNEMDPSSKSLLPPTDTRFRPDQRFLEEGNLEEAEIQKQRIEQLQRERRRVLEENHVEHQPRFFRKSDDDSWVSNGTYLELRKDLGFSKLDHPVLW
Sequence of UniProt Q08J23 (Q08J23 whole entry, looked up): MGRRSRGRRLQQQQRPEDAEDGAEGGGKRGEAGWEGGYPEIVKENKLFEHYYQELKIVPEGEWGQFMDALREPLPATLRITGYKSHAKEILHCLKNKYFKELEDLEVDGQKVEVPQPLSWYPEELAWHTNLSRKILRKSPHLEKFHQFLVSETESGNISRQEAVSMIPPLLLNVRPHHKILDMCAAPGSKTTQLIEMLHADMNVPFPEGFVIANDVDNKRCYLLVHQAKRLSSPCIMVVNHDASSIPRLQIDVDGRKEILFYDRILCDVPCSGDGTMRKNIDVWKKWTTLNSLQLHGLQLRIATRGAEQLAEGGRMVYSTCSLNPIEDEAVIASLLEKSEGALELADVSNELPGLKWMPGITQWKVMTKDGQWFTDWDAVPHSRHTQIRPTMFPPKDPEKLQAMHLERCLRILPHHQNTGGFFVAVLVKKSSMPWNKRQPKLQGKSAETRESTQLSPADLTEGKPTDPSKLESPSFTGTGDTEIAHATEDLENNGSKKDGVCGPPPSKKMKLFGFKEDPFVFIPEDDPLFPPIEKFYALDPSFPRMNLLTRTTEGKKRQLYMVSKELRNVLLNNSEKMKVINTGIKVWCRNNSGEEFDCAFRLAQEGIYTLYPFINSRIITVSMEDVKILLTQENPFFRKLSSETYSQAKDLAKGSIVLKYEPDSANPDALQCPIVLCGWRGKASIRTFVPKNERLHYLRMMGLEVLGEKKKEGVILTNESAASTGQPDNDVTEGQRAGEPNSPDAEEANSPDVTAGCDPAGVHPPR
Sequence of UniProt P04181 (P04181 whole entry, looked up): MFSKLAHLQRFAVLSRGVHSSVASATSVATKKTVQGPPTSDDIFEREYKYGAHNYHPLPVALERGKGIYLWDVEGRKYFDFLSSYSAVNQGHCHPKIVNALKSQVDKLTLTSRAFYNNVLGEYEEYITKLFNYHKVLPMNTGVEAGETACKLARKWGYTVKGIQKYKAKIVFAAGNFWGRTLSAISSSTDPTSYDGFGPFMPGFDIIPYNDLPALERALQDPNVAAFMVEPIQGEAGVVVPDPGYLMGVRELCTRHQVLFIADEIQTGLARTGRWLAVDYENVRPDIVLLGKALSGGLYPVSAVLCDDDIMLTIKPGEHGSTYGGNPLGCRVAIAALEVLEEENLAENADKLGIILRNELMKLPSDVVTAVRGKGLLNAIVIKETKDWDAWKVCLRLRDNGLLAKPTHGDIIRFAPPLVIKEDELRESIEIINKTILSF
Sequence of UniProt P32242 (P32242 whole entry): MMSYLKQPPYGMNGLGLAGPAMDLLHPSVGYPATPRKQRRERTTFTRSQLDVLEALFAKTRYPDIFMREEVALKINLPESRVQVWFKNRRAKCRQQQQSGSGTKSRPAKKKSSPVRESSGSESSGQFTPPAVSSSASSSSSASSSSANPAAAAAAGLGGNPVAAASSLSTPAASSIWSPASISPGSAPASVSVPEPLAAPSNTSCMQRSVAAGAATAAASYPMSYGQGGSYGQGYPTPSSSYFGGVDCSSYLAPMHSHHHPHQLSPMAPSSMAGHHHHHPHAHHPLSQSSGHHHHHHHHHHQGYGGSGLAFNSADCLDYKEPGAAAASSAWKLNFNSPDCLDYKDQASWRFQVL
Sequence of UniProt Q9NR12 (Q9NR12 whole entry, looked up): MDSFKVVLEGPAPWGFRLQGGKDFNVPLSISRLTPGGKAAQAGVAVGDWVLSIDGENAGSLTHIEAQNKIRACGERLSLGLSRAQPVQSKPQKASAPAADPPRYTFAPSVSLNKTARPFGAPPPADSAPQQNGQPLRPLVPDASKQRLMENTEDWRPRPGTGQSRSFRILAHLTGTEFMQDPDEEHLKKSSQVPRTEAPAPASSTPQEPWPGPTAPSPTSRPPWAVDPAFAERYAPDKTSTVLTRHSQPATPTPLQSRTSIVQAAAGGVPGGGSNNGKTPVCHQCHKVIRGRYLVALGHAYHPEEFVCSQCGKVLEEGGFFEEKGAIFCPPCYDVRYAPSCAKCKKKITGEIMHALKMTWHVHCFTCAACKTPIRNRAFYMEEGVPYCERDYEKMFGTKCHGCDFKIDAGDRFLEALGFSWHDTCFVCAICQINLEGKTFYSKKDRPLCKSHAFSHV

In order of falling “probe-labelled cysteine peptide fold change” value:
1. OTX1_P32242_340_LNFNSPDCLDYK (UniProt P32242)  0.161
2. NUDT4B_A0A024RBG1_28_AACLCFR<|>NUDT3_O95989_25_AACLCFR<|>NUDT10_Q8NFP7_24_AACLCFR<|>NUDT11_Q96G61_24_AACLCFR<|>NUDT4_Q9NZJ9_25_AACLCFR (UniProt Q9NZJ9+Q8NFP7+Q96G61+O95989)  0.153
3. PASK_Q96RG2_759+761_ELFFSDQTDQTSSNCSCATSELR (UniProt Q96RG2)  0.0516
4. NSUN2_Q08J23_673+678_YEPDSANPDALQCPIVLCGWR (UniProt Q08J23)  0.0479
5. OAT_P04181_150_VLPMNTGVEAGETACK (UniProt P04181)  0.0276
6. OSBPL1A_Q9BXW6_520_DCGGGDALSNGIK (UniProt Q9BXW6)  0.00496
7. NUP205_Q92621_1032_TCLHAILNILEK (UniProt Q92621)  0.00038
8. PDS5B_Q9NTI5_732_YAIHCIHAIFSSK (UniProt Q9NTI5)  -0.00231
9. PDLIM7_Q9NR12_370_MTWHVHCFTCAACK (UniProt Q9NR12)  -0.0568
10. OSBPL3_Q9H4L5_114_CIDLDTEEHIYHLK (UniProt Q9H4L5)  -0.0859
11. NUP133_Q8WUM0_457_IVFNAQGDSVLGAGACGGVPIIFSR (UniProt Q8WUM0)  -0.146
12. NUS1_Q96E22_235_QKRPTDLDVDTLASLLSSNGCPDPDLVLK (UniProt Q96E22)  -0.332
13. NOL10_Q9BSC4_147_DFSYHYPSCDLYFVGASSEVYR (UniProt Q9BSC4)  -0.459
